# Source: PubChem
# Rows were chosen to be rich in hits. Some 4.6% of all compounds tested hit in one or more screens of this group.
# tim23-1 inh = growth inhibitors of tim23-1 mutant yeast. S. cerevisiae tim23-1 growth, BacTiter-Glo luminescence, 24 h. inhibition, % at 20 µM. 1.3% of 330,000 active. AID 463212;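 active means growth inhibition of the mutant yeast at or above 50%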;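 further: temperature-sensitive mutant grown at 25 °C; plate controls were DMSO-treated mutant yeast for no effect and medium wells lacking yeast for full effect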
# tim10-1 inh = inhibits growth of tim10-1 mutant yeast; 2.2% of 330,000 active; S. cerevisiae tim10-1 ts strain growth, BacTiter-Glo, 24 h; AID 463190; inhibition, % at 20 µM;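 active means inhibition of at least 40%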;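 further: mutant grown at 25 °C; 0% = DMSO wells with yeast and 100% = wells holding no yeast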
# PfHsp90 set2 = inhibits growth of yeast expressing Plasmodium falciparum Hsp90 | S. cerevisiae expressing PfHsp90, BacTiter-Glo ATP, 48 h; yeast lacking PDR1 and PDR3 efflux regulators | 0.32% of 310,000 active | inhibition, % at 9.4 µM;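 active means every replicate shows inhibition above about 80%, whatever the replicate mean, limit read from the data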;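 further: 0% = DMSO neutral controls and 100% = 20 µM radicicol positive controls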
# V-ATPase pH = yeast V-ATPase proton transport regulation by pHLuorin; S. cerevisiae, pHLuorin cytosolic pH fluorescence; response, % at 10 µM; 0.37% of 350,000 active; in the data active means response mostly above about 7.3%, no sharp cut-off; inactive means mostly below about 5.4%; further: actives read high
# TIM10 inh = TIM10 yeast growth inhibition | AID 463195 | inhibition, % at 10 µM | 1.4% of 330,000 active | S. cerevisiae TIM10 strain growth, BacTiter-Glo luminescence, 24 h;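 active means inhibition of 40% or more at the single tested concentration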;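 further: wild-type TIM10 isogenic control strain grown at permissive 25 °C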
# SKKanGAS inh = inhibitors of SKKanGAS S. pyogenes growth in kanamycin (SK-promoter or general growth effect) | BacTiter-Glo, 6 h | inhibition, % at 7.5 µM | 1.3% of 300,000 active;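 active means mean replicate score, as percent of positive control median, at least 50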;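 further: strain carries kanamycin resistance gene driven by streptokinase promoter and grows in 40 µg/ml kanamycin; loss of luminescence reflects streptokinase promoter inhibition or plain growth inhibition; 0% = median of DMSO wells and 100% = positive control at its reference dose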
# TIM10 conf = TIM10 yeast growth inhibition, confirmed | S. cerevisiae tim10 strain growth, BacTiter-Glo luminescence, 24 h | inhibition, % at 10 µM | 63% of 4,600 active | shares compounds with TIM10 inh;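 active means inhibition of yeast growth at or above a set limit in either of two replicates at 10 µM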;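 further: this counterscreen used the strain with wild-type TIM10; 0% = yeast with DMSO and 100% = medium wells lacking yeast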
# The depositor's hits bear a star; · = no result given.
SMILES,tim23-1 inh,tim10-1 inh,PfHsp90 set2,V-ATPase pH,TIM10 inh,SKKanGAS inh,TIM10 conf
O=C(Nc1cccc(Cl)c1)OCCOCCOC(=O)Nc1cccc(Cl)c1,·,·,-10.1,3.7,·,·,·
O=Cc1[nH]c2ccccc2c1N(C(=O)CCl)c1ccc([N+](=O)[O-])cc1,49.7,25.9,-9.2,-1.6,41.3*,4.7,30.2
COc1ccc(OC)c(N(CCN2C(=O)c3ccccc3C2=O)C(=O)C2CCC(=O)C2C)c1 (stereo not drawn),·,·,·,-5.6,·,·,·
C=CCN(C(=O)CSc1nc2c(sc3ccccc32)c(=O)n1CCN(CC)CC)c1ccccc1,26.0,39.4,-17.6,-3.3,51.3*,8.6,19.6
CCn1c(=O)c(C(=O)NCc2ccccc2Cl)c(O)c2ccccc21,35.0,-9.6,33.0,-2.9,3.3,39.3,·
COc1ccc(CNS(=O)(=O)c2ccc3c(c2)N(C(C)=O)CCO3)cc1,9.8,17.9,17.8,1.3,45.9*,3.8,0.6
O=C(c1ccco1)N(Cc1ccccc1)c1cccc([N+](=O)[O-])c1,-10.5,32.5,11.6,1.3,44.2*,2.1,30.6
CCC(CC)c1ncc[nH]1,10.0,2.3,0.6,0.8,10.2,0.2,·
Cc1ccc(S(=O)(=O)N(CC(=O)NC2CCCCCC2)c2ccccc2F)cc1,8.5,16.1,-6.3,-4.2,40.4*,3.2,10.5
O=S1(=O)C=C(Oc2ccc3ccccc3c2)c2ccccc21,38.4,27.6,22.6,5.5,41.9*,8.9,41.9*
Cc1c(C(=O)Nc2nccs2)oc2ccc(F)cc12,-11.1,-1.0,-8.2,4.0,-5.7,·,·
Cc1nc(Nc2c(Cl)cccc2Cl)sc1C(=O)Nc1ccccc1,34.9,36.2,-14.8,-0.2,44.5*,20.5,30.6
O=C(CC1SC(=Nc2ccccc2)N(CCc2ccccn2)C1=O)Nc1ccc(F)cc1 (stereo not drawn),12.9,15.6,7.6,-1.3,24.2,1.4,·
Cc1ccnc2ccc(-c3nc4ccccc4o3)cc12,25.6,7.7,-20.2,5.7,34.2,·,·
COc1ccc(-c2n[nH]c(=S)n2C2CCCCC2)cc1,23.6,27.1,5.1,0.3,43.0*,-4.6,32.2*
Cc1cc(C)c(S(=O)(=O)N2CCC(C(=O)NCc3ccc(Cl)cc3Cl)CC2)c(C)c1,30.3,29.5,127.5*,3.0,56.1*,13.0,50.6*
COc1ccc(N2CCC(CNC(=S)Nc3c(C)cc(C)cc3C)C2)cc1 (stereo not drawn),48.5,-0.3,-26.1,-2.8,40.1*,2.1,55.7*
C=C(C)CNC(=S)N/N=C/c1c(F)cccc1F,43.3,3.7,-28.0,-3.0,24.8,-14.5,·
COC(=O)[C@H](CC(C)C)NC(=O)NCCC1=CCCCC1,12.5,3.7,11.5,-3.9,-0.6,17.1,·
Clc1ccc2c(c1)C(N1CCNCC1)Cc1ccccc1S2 (stereo not drawn),3.6,22.0,-0.3,-0.5,47.8*,16.8,-39.5
COc1ccccc1OCCn1cc(C=O)c2ccccc21,29.6,23.8,-21.6,-1.8,4.4,-5.3,·
CCOc1ccc(S(=O)(=O)Nc2cccc(Cl)c2)cc1,48.2,28.8,-0.6,1.1,48.7*,-2.8,42.7*
O=C(C1CC1)N1N=C(C2CCCCC2)CC1(O)C(F)(F)F (stereo not drawn),11.1,12.7,-11.6,-0.2,13.0,12.0,·
COc1ccc(CN2C(=O)C(CC(=O)NC3CCCCC3)CC(C(=O)N(C(C)C)C(C)C)=C2C)cc1 (stereo not drawn),·,·,·,-2.2,·,·,·
CCn1c(CNc2ccc(Cl)cc2)nnc1SCC(=O)OC1CCCCC1,20.3,31.6,19.7,-0.5,45.2*,4.0,-7.9
SMILES,tim23-1 inh,tim10-1 inh,PfHsp90 set2,V-ATPase pH,TIM10 inh,SKKanGAS inh,TIM10 conf
C[C@@H](CSc1ccccc1)CN1CC[C@H](NC(=O)OCc2ccccc2)CCC1=O,25.9,30.8,2.2,3.3,23.1,8.2,·
CCOc1ccc(C2C(C(=O)c3ccc(C)o3)=C(O)C(=O)N2c2nc(C)c(C(=O)OC)s2)cc1 (stereo not drawn),16.8,13.0,11.5,-4.1,8.6,31.8,·
Cc1cccc(NC(=S)N/N=C/C(C)c2ccccc2)c1C (stereo not drawn),20.3,30.7,-5.7,3.8,40.5*,9.8,36.2*
COc1ccc(NC(=O)CSc2ncc(-c3ccc(F)cc3)n2Cc2ccco2)cc1,25.3,22.7,-10.1,-6.1,33.5,21.1,·
N#CC1(Cc2ccc(Cl)cc2)c2ccccc2C=CN1C(=O)c1ccccc1 (stereo not drawn),12.9,20.2,-0.1,-0.3,9.6,42.6,·
COc1cc(/C=C2/C(=O)N(c3ccccc3)N=C2C)ccc1OS(=O)(=O)c1ccccc1,30.4,25.3,·,·,18.1,14.2,·
CN(C)CCN(C(=O)c1ccc(S(=O)(=O)N(C)c2ccccc2)cc1)c1nc2ccc(Cl)cc2s1,7.4,13.2,-3.0,-1.8,0.2,4.8,·
COc1ccccc1-c1c(C)nn2c(N3CCC(C)CC3)cc(C)nc12,48.5,38.4,6.0,8.6,40.4*,-6.8,46.9*
O=[N+]([O-])c1cc(S(=O)(=O)O)cc([N+](=O)[O-])c1NN(c1ccccc1)c1ccccc1,10.7,17.9,-27.8,2.1,4.3,3.6,·
CN(C)S(=O)(=O)Oc1ccc(C(=O)Nc2cccc(Cl)c2)cc1,47.2,25.3,-21.7,-4.5,47.1*,3.0,45.2*
CC(O)C(NS(=O)(=O)c1ccc2ccccc2c1)C(=O)OCC(=O)Nc1ccccc1OC(F)F (stereo not drawn),·,·,-1.6,-4.4,·,·,·
CC(Sc1nc(N)c2c3c(sc2n1)CSC(C)(C)C3)C(=O)Nc1ccccc1 (stereo not drawn),39.1,36.0,10.2,0.4,47.4*,22.2,-34.7
Cc1c(C)c(C)c2[nH]c(-c3ccc4c(c3)OCO4)nc2c1C,46.2,25.8,18.7,-1.8,81.7*,-3.2,87.2*
Cc1ccccc1NC(=O)c1cccc(C(=O)Nc2ccccc2C)n1,10.6,-6.8,-19.0,2.4,-7.8,11.0,·
CN1CCN(C(=O)C(C(=O)c2ccc(F)cc2)n2ccccc2=O)CC1 (stereo not drawn),6.7,-9.9,-20.4,2.2,4.4,-2.7,·
Cc1nc2ccc(-c3nc4ccccc4o3)cc2[nH]1,47.9,-0.9,5.4,-2.8,46.7*,-5.1,33.6*
Cc1ccc(C(=O)Nc2ccccc2C(=O)N2CC3(C)CC2CC(C)(C)C3)cc1 (stereo not drawn),30.9,32.8,-92.1,1.9,44.4*,-0.7,23.9
CC(C)C(=O)N1CCN(c2ccc(NC(=O)c3cccs3)cc2Cl)CC1,34.2,-14.4,23.9,-13.2,23.9,-2.8,·
Cc1cccc(NC(=O)c2ccc3ccccc3n2)c1C,39.3,38.4,-6.5,-5.6,44.9*,3.9,31.9*
Cc1ccc(S(=O)(=O)N/N=C2/CC(c3ccccc3)Oc3ccccc32)cc1[N+](=O)[O-] (stereo not drawn),14.5,20.1,-32.1,-2.3,27.9,25.4,·
CCOC(=O)c1c(-c2ccccc2)csc1NC(=O)CCN1C(=O)c2ccccc2C1=O,21.9,16.7,-7.4,-0.4,-18.6,5.0,·
COc1ccc(Cc2nc(C(=O)Nc3ccc(Cl)cc3)cs2)cc1,24.3,26.9,16.7,16.7,46.7*,8.6,36.8*
Cc1ccc(Sc2cnn(-c3ccccc3)c(=O)c2Cl)cc1,44.5,39.5,-10.9,-0.3,51.7*,9.1,45.9*
